Reference: PubChem BioAssay (EPA / NIEHS)
Values joined by “and” are separate entries in the source; they are usually repeats but may differ in a detail not shown here. Equal values may be shown once. Results filed as inconclusive are left out. The source holds several records for some structures; these can differ, active in one and inactive in another. Active and inactive are the calls of the source. Rule for the calls, unless noted: active = hit-call score of the fitted dose curve at least 0.9, where 1 is the maximum; inactive = score below 0.9.

Key:
[1] = ATG_GAL4_TRANS: Attagene TRANS-FACTORIAL HepG2 Assay for GAL4 (Internal Marker) (AID 2282976; active = hit-call score of the fitted dose curve at least 0.9, where 1 is the maximum); details: HepG2 Attagene TRANS GAL4 internal marker reporter
Method in brief: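 RT-PCR/capillary electrophoresis readout of reporter mRNA. HepG2, transient MRTU transfection (GAL4-UAS reporters), 24 h compound exposure. Background-control endpoint, positive direction vs DMSO baseline.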

[2] = target: Bile acid receptor (Homo sapiens) (UniProt Q96RI1); experiment: ATG_FXR_TRANS: Attagene TRANS-FACTORIAL HepG2 Assay for Farnesoid X Receptor (FXR) (AID 2282979; active = hit-call score of the fitted dose curve at least 0.9, where 1 is the maximum;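 note: hits raise reporter mRNA above DMSO so AC50 marks FXR activation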); details: HepG2 Attagene TRANS FXR-GAL4 reporter transcription
Bile acid receptor (Homo sapiens), sequence (Q96RI1 whole entry, looked up, the tested form may be a part): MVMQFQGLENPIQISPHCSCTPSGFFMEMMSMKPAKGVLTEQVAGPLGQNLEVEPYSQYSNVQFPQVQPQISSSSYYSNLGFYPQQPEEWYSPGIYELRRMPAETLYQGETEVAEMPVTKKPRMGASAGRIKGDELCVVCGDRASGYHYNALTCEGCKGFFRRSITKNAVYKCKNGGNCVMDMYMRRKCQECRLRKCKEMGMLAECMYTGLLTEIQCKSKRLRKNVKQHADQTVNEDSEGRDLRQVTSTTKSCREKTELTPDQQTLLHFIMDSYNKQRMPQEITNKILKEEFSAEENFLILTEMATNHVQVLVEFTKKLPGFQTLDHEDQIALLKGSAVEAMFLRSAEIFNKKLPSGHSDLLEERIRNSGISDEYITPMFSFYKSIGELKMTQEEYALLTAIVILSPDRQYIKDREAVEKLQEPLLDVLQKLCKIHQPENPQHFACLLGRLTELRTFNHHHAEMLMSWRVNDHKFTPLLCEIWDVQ
Method in brief: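 Read-out: fluorescent reporter transcripts quantified by capillary electrophoresis after RT-PCR of total RNA. Source cells were HepG2 transiently carrying chimeric NR-GAL4 plus GAL4-UAS reporter units, dosed 24 h. Activity fitted upward relative to DMSO baseline.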

[3] = target: Oxysterols receptor LXR-beta (Homo sapiens) (UniProt P55055); experiment: ATG_LXRb_TRANS: Attagene TRANS-FACTORIAL HepG2 Assay for human Liver X Receptor beta (LXRb) (AID 2282981; active = hit-call score of the fitted dose curve at least 0.9, where 1 is the maximum); details: HepG2 Attagene TRANS GAL4-LXRb reporter, mRNA
Method in brief: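 HepG2 cells transiently transfected with multiple reporter transcription units carrying chimeric NR-Gal4 proteins acting on GAL4-UAS reporters; compound exposure 24 h. Reporter mRNA quantified by RT-PCR, 6-FAM labelling, HpaI digestion and capillary electrophoresis; gain of signal versus DMSO.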

[4] = ATG_M_06_TRANS: Attagene TRANS-FACTORIAL HepG2 Assay for M06 Transcription Factor (Internal Marker) (AID 2282983; active = hit-call score of the fitted dose curve at least 0.9, where 1 is the maximum); details: HepG2 Attagene TRANS M06 internal marker reporter
Method in brief: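 After a 24 h chemical treatment of transfected HepG2, RNA underwent DNase I treatment, reverse transcription and reporter-specific PCR; labelled, HpaI-digested products were sized by capillary electrophoresis. Signal increase relative to DMSO defined activity.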

[5] = ATG_M_32_TRANS: Attagene TRANS-FACTORIAL HepG2 Assay for M32 Transcription Factor (Internal Marker) (AID 2282984; active = hit-call score of the fitted dose curve at least 0.9, where 1 is the maximum;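 note: transcript level of a background control reporter unit measured by RT-PCR and capillary electrophoresis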); details: HepG2 Attagene TRANS M32 internal marker reporter
Method in brief: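 HepG2 cells transiently transfected with multiple GAL4-UAS reporter transcription units, dosed for 24 hours; reporter mRNA quantified by RT-PCR, 6-FAM primer extension, HpaI digestion and capillary electrophoresis. Gain-of-signal fitted versus DMSO baseline; internal background-control marker.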

[6] = target: Transcriptional activator Myb (Homo sapiens) (UniProt P10242); experiment: ATG_Myb_CIS: Attagene CIS-FACTORIAL HepG2 Assay for human Myeloblastosis (Myb) Proto-Oncogene Transcription Factor (AID 2282986); details: HepG2 Attagene CIS-FACTORIAL Myb reporter transcription; actives raise or lower the signal
Transcriptional activator Myb (Homo sapiens), sequence (P10242 whole entry, looked up): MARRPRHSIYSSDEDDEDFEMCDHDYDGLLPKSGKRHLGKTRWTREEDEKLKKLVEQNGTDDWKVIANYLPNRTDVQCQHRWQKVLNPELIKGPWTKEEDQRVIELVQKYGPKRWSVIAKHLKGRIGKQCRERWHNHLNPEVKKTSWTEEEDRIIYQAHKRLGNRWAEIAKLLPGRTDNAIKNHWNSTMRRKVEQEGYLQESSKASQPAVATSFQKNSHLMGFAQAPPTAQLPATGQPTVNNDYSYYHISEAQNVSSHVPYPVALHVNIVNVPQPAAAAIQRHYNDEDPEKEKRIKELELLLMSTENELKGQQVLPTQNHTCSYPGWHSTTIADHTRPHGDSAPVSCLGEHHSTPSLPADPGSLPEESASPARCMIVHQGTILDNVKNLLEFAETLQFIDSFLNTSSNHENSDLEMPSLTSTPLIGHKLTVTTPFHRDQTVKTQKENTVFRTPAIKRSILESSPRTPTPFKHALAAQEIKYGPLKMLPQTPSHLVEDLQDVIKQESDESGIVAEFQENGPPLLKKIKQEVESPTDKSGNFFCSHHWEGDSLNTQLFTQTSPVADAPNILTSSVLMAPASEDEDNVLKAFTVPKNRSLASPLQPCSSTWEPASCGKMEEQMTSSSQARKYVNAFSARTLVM
Method in brief: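 Endogenous transcription factor activity at a Myb-responsive cis element is reported in human liver HepG2 cells after 24 h chemical treatment. Reporter mRNA is detected by RT-PCR and capillary electrophoresis fluorescence, with DMSO as baseline.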

[7] = target: Nuclear respiratory factor 1 (Homo sapiens) (UniProt Q16656); experiment: ATG_NRF1_CIS: Attagene CIS-FACTORIAL HepG2 Assay for human Nuclear Respiratory Factor 1 (NRF1) Orphan Gene (AID 2282987); details: HepG2 NRF1 cis-element reporter, Attagene multiplex; actives raise or lower the signal
Nuclear respiratory factor 1 (Homo sapiens), sequence (Q16656 whole entry, looked up): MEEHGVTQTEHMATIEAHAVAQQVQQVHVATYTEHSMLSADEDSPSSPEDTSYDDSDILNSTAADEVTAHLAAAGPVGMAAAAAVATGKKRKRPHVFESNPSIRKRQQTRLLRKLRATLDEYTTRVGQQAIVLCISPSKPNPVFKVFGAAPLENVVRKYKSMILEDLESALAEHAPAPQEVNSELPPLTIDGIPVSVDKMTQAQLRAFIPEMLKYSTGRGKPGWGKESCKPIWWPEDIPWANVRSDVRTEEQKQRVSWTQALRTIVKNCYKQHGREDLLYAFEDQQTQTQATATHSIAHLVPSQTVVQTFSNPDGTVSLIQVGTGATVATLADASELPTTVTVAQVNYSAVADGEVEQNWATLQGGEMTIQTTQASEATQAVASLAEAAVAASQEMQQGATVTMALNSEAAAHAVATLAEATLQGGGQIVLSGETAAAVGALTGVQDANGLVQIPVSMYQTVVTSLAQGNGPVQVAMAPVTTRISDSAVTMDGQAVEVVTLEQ
Method in brief: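 Human hepatoma HepG2 cells carrying transfected promoter-regulated reporter units were incubated with test chemicals for 24 h. Reporter transcripts were measured by RT-PCR plus capillary electrophoresis, and endpoints derived by bidirectional fitting with DMSO as baseline.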

[8] = ATG_NFI_CIS: Attagene CIS-FACTORIAL HepG2 Assay for human Nuclear Factor I (NFI) (AID 2282989); details: HepG2 cis-regulatory reporter, NFI response element transcription; actives raise or lower the signal
Method in brief: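 Cells: human liver HepG2, transiently transfected with promoter-regulated reporter transcription units. Exposure 24 h. Detection: fluorescent RT-PCR products separated by capillary electrophoresis, normalised to DMSO negative control.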

[9] = target: Myc proto-oncogene protein (Homo sapiens) (UniProt P01106); experiment: ATG_Myc_CIS: Attagene CIS-FACTORIAL HepG2 Assay for human Myelocytomatosis (Myc) Proto-Oncogene Transcription Factor (AID 2282990); details: HepG2, Attagene cis-reporter transcription factor activity; actives raise or lower the signal
Myc proto-oncogene protein (Homo sapiens), sequence (P01106 whole entry, looked up): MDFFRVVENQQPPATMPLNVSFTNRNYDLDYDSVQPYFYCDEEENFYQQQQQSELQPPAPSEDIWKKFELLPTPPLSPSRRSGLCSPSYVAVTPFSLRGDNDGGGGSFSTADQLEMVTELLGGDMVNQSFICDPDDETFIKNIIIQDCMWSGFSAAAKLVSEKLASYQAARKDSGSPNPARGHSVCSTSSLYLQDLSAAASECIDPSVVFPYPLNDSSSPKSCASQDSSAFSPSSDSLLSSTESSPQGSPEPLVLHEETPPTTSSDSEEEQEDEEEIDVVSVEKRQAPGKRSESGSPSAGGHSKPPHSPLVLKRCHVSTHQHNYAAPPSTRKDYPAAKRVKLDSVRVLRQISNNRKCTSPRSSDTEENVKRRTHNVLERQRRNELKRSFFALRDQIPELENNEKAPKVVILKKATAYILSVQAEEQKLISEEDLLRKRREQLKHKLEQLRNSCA
Method in brief: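 HepG2 cells transiently transfected with multiple cis-promoter-driven reporter transcription units, so endogenous TF activity is read. After 24 h compound exposure, reporter mRNA was quantified by RT-PCR, 6-FAM labelling, HpaI digestion and capillary electrophoresis; bidirectional fit versus DMSO.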

[10] = ATG_NRF2_ARE_CIS: Attagene CIS-FACTORIAL HepG2 Assay for human Nuclear Factor Erythroid 2 Related Factor 2 (NFR2) response to Antioxidant Response Elements (ARE) (AID 2282992); details: HepG2 Attagene ARE/NRF2 reporter, transcription factor activity; actives raise or lower the signal;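 for AC50: reporter mRNA level measured by RT-PCR and capillary electrophoresis fluorescence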
Method in brief: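 Cis-factorial assay: transfected HepG2 reporter library, 24 h dosing, mRNA readout via RT-PCR/CE; DMSO-referenced bidirectional analysis.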

[11] = ATG_Oct_MLP_CIS: Attagene CIS-FACTORIAL HepG2 Assay for human Octamer-Binding Transcription Factor (Oct) (AID 2282993); details: HepG2 Attagene cis-factorial Oct reporter, mRNA; actives raise or lower the signal
Method in brief: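 HepG2, transient MRTU transfection, cis promoter elements; 24 h dosing; RT-PCR/CE fluorescence read-out of reporter mRNA; fit both directions vs DMSO.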

[12] = target: Estrogen-related receptor gamma (Homo sapiens) (UniProt P62508); experiment: ATG_ERRg_TRANS: Attagene TRANS-FACTORIAL HepG2 Assay for human Estrogen-Related Receptor gamma (ERRg) (AID 2282977; active = hit-call score of the fitted dose curve at least 0.9, where 1 is the maximum;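 note: hits increase reporter signal over DMSO so potencies reflect activators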); details: HepG2 Attagene TRANS reporter, ERRg transactivation
Estrogen-related receptor gamma (Homo sapiens), sequence (P62508 whole entry, looked up, the tested form may be a part): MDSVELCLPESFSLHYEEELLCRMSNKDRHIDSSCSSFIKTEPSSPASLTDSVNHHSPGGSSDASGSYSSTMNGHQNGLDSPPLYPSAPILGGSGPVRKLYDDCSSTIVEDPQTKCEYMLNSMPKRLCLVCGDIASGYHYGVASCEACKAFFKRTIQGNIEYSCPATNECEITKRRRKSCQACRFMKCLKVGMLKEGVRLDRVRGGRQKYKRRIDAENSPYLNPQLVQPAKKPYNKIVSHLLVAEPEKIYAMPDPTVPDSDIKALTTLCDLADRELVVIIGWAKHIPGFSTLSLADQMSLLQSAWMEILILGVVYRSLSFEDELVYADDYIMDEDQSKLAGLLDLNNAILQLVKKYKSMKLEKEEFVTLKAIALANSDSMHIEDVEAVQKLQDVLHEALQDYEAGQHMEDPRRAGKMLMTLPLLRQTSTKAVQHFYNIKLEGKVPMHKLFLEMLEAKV
Method in brief: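 Transient HepG2 transfectants, 24 h compound exposure, GAL4-UAS reporter mRNA by RT-PCR/6-FAM labelling/capillary electrophoresis; positive direction vs DMSO.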

[13] = target: Glucocorticoid receptor (Homo sapiens) (UniProt P04150); experiment: ATG_GR_TRANS: Attagene TRANS-FACTORIAL HepG2 Assay for human Glucocorticoid Receptor (GR) (AID 2282978; active = hit-call score of the fitted dose curve at least 0.9, where 1 is the maximum;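 note: activators score as hits since higher reporter transcript over DMSO is fitted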); details: HepG2 Attagene TRANS GR reporter, mRNA transcription
Glucocorticoid receptor (Homo sapiens), sequence (P04150 whole entry, looked up): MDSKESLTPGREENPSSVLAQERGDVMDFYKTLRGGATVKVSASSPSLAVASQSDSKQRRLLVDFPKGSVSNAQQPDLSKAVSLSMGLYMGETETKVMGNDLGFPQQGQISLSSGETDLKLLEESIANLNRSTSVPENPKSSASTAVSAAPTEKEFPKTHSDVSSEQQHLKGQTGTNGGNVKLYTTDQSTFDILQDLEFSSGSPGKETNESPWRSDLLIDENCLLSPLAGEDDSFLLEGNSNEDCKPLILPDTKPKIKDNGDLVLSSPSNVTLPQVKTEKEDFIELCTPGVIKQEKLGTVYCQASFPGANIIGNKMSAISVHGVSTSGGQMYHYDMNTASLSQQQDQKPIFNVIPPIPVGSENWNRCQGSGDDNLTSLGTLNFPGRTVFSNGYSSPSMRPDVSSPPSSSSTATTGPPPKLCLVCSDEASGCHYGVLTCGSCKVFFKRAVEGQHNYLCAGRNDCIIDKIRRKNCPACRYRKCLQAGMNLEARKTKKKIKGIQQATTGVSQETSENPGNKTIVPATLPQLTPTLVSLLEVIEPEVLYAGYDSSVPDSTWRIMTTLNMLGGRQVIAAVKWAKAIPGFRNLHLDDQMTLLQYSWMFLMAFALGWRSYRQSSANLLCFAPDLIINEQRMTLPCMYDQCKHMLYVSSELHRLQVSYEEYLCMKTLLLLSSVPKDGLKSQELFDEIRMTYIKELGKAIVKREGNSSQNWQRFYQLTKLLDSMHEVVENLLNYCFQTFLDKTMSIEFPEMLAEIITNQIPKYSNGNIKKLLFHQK
Method in brief: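 Multiplexed TRANS reporter system, HepG2; 24 h exposure; RNA → oligo(dT) RT → reporter-specific PCR → 6-FAM primer extension → HpaI cut → CE fluorescence. Gain-of-signal vs DMSO.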

[14] = target: Oxysterols receptor LXR-alpha (Homo sapiens) (UniProt Q13133); experiment: ATG_LXRa_TRANS: Attagene TRANS-FACTORIAL HepG2 Assay for human Liver X Receptor alpha (LXRa) (AID 2282980; active = hit-call score of the fitted dose curve at least 0.9, where 1 is the maximum); details: HepG2 Attagene TRANS reporter, LXRa transactivation
Oxysterols receptor LXR-alpha (Homo sapiens), sequence (Q13133 whole entry, looked up, the tested form may be a part): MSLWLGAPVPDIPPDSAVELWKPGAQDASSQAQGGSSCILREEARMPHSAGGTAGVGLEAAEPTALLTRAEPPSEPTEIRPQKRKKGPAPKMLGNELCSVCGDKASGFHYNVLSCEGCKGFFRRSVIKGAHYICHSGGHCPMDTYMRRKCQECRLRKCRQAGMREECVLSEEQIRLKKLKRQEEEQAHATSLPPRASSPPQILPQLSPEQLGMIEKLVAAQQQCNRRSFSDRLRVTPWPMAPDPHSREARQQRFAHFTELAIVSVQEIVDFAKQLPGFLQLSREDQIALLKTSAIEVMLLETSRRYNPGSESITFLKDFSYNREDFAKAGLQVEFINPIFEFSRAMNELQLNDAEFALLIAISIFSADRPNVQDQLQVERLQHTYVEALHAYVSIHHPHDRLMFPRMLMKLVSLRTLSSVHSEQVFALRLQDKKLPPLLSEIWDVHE
Method in brief: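 Read-out: reporter transcript levels by RT-PCR plus capillary electrophoresis, fluorescence intensity. Transiently transfected HepG2, exogenous NR-GAL4 chimera, GAL4-UAS reporters; 24 h compound exposure. Activity = increase over DMSO negative control.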

[15] = target: Nuclear receptor subfamily 4 group A member 2 (Homo sapiens) (UniProt P43354); experiment: ATG_NURR1_TRANS: Attagene TRANS-FACTORIAL HepG2 Assay for human Nuclear Receptor Related Protein 1 (NURR1) (AID 2282985; active = hit-call score of the fitted dose curve at least 0.9, where 1 is the maximum); details: HepG2 Attagene TRANS reporter, mRNA readout
Nuclear receptor subfamily 4 group A member 2 (Homo sapiens), sequence (P43354 whole entry, looked up, the tested form may be a part): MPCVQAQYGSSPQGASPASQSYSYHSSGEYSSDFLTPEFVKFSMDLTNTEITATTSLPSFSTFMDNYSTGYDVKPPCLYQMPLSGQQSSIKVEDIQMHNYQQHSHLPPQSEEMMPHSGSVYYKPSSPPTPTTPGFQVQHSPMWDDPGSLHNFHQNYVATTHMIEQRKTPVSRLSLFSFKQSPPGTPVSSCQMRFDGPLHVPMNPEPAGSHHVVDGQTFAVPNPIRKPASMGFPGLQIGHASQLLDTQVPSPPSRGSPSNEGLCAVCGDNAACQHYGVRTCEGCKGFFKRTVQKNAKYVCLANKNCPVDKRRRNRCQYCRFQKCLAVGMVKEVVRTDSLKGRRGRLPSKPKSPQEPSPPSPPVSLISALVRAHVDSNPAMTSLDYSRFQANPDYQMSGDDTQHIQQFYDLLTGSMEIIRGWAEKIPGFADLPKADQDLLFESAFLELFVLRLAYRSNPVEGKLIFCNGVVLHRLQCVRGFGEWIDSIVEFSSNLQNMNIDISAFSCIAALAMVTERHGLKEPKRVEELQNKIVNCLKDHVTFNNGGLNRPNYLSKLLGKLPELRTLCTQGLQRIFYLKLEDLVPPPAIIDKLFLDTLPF
Method in brief: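 HepG2 cells transiently transfected with GAL4-UAS reporter units and chimeric NR-Gal4 constructs; chemical exposure 24 h. Reporter mRNA quantified by RT-PCR, fluorescent labelling and capillary electrophoresis; gain of signal fitted relative to DMSO baseline.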

[16] = ATG_NF_kB_CIS: Attagene CIS-FACTORIAL HepG2 Assay for human Nuclear Factor Kappa B (NF-kB) (AID 2282991); details: HepG2 Attagene cis-factorial NF-kB reporter mRNA; actives raise or lower the signal
Method in brief: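 Multiplexed cis-reporter assay in transiently transfected HepG2. 24 h treatment; RNA isolated, RT-PCR, labelled fragments resolved by CE. DMSO baseline.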

[17] = target: Cellular tumor antigen p53 (Homo sapiens) (UniProt P04637); experiment: ATG_p53_CIS: Attagene CIS-FACTORIAL HepG2 Assay for human p53 Transcription Factor (AID 2282994); details: HepG2 p53 cis-element reporter, Attagene mRNA; actives raise or lower the signal
Cellular tumor antigen p53 (Homo sapiens), sequence (P04637 whole entry, looked up): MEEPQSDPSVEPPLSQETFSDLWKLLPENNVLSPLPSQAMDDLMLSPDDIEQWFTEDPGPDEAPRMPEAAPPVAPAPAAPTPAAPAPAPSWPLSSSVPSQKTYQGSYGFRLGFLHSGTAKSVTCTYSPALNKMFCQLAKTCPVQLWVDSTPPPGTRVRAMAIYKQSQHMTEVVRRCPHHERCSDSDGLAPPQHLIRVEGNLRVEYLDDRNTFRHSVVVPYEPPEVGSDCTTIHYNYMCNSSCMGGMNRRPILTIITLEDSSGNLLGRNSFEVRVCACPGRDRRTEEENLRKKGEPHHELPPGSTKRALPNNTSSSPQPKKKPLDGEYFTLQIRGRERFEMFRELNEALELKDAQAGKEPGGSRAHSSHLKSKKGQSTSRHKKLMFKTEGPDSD
Method in brief: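 Using HepG2 hepatoma cells carrying cis-acting multiplexed reporters, mRNA induction is detected after a 24 h exposure. Gain- and loss-of-signal responses are fitted relative to DMSO-treated cells.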

[18] = BSK_3C_TissueFactor: BioMAP Diversity Plus: 3C Assay for Tissue Factor Biomarker Activity (AID 2282997); details: BioMAP 3C HUVEC, tissue factor biomarker readout; actives raise or lower the signal
Method in brief: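 Human vascular primary cells (umbilical vein endothelium) received test chemical; Tissue Factor was determined by ELISA at 24 h, and both gain and loss of signal versus DMSO were fitted.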

[19] = BSK_3C_uPAR: BioMAP Diversity Plus: 3C Assay for Urokinase-type plasminogen activator receptor (uPAR) Biomarker Activity (AID 2282998); details: BioMAP 3C HUVEC, uPAR biomarker ELISA; actives raise or lower the signal
Method in brief: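 A multiplexed primary-cell system built on human umbilical vein endothelium was used, with chemical present for 24 h before reading. Cell-surface uPAR was detected by ELISA; signal change in either direction counted against DMSO.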

Measured: AC50

CCOP(=O)(O)C(N)=O
inactive: [1] | [2] | [3] | [4] | [5] | [6] | [7] | [8] | [9] | [10] | [11]

O=S(=O)(F)C(F)(F)C(F)(F)C(F)(F)C(F)(F)C(F)(F)C(F)(F)C(F)(F)C(F)(F)F
inactive: [12] | [13] | [14] | [4] | [5] | [15] | [6] | [7] | [8] | [9] | [16] | [10] | [11] | [17] | [18] | [19]
active: [10] 63.6 µM

CCCCN(CCCC)SN(C)C(=O)Oc1cccc2c1OC(C)(C)C2
active: [10] 31.6 µM | [18] 20 µM | [19] 32.3 µM
inactive: [1] | [13] | [4] | [15] | [6] | [7] | [8] | [9] | [16] | [11]

CCOP(=S)(OCC)SCn1nnc2ccccc2c1=O
inactive: [12] | [13] | [5] | [6] | [8] | [9] | [16] | [11] | [17] | [19]
active: [2] 26.5 µM | [15] 100 µM | [7] 58.6 µM | [10] 1.6 µM | [18] 10.7 µM

CCCCCCCc1ccc(O)cc1
active: [10] 14.1 µM and 7.28 µM and 7.2 µM | [18] 38 µM | [19] 38.2 µM
inactive: [1] | [13] | [4] | [5] | [15] | [6] | [7] | [8] | [9] | [16] | [10] | [11]
